ClpP mod – qHTS Assay for Activators of ClpP | AID 651965, 2013 | Potency, µM (series often up to 57.5 µM) | purified B. subtilis ClpP, FRET peptide cleavage, 20 min | ATP-dependent Clp protease proteolytic subunit (Bacillus subtilis (strain 168)), P80244 | 340,000 compounds, 1.9% hits; active means well fitted falling curve with a large enough effect; inconclusive means small, poorly fitted or top-dose-only effect; inactive means no such curve, though single readings can be large or run the other way; further: the source files actives as falling curves though it sought activators and does not explain the sign; nearly all actives have a fitted effect of over 65% in size
Target sequence (P80244 whole entry, looked up): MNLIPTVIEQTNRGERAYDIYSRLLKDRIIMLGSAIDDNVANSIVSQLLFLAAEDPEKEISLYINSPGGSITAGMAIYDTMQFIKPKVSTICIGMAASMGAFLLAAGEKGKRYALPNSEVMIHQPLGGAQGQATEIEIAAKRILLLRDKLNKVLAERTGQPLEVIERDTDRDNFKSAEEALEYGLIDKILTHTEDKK
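FRET quenching reversal measured ClpP activation: 10 microg/mL B. subtilis ClpP at pH 8 with the FRET-FV decapeptide, read at 430 nm after 320 nm excitation. The 20-min minus 0-min signal was scaled between DMSO/no-enzyme wells and ADEP (5.8 microM final).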
Epigenetic derep – epigenetic control regulation, reporter derepression | 280,000 compounds, 0.2% hits | murine LDR cells, GFP reporter derepression, 30 h | Potency, µM (highest dose often 53.9 µM), actives largely listed as activators; further: nearly all actives have a fitted effect of over 60% in size
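Murine LDR cells bearing a silenced CMV-driven GFP reporter were exposed to compound for 30 h at 37 C. After PBS washes, GFP-positive cells (20-120 um objects) counted by laser-scanning microplate cytometry.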
PINK1 modulator – changes PINK1 expression; Potency, µM (top dose mostly 76.6 µM), usual class: activators; 410,000 compounds, 0.2% hits; PINK1 immunofluorescence, high-content cytometry, 24 h; active means well fitted activation curve with a large enough effect; inconclusive means small, poorly fitted or top-dose-only effect; cell line not stated here; further: nearly all actives have a fitted effect of over 65% in size
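Readout is PINK1 immunofluorescence, quantified alongside mitochondrial, cell and nuclear markers by laser-scanning microplate cytometry. Cells from a stable line were exposed to compound titrations (5 concentrations) for 24 hours, with CCCP controls.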
Sfp inh – Sfp phosphopantetheinyl transferase inhibition; Q9F4F7; Biochemical Sfp PPTase activity, qHTS; Potency, µM, most hits filed as inhibitors; 310,000 compounds, 3.5% hits; AID 1490;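 further: the enzyme is Sfp with the accession as filed and its product quenches rhodamine fluorescence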
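Fluorescence-quenching assay: 15 nM Sfp-PPTase preincubated 15 min at room temperature with compound, then 5 uM rhodamine-CoA and 12.5 uM BHQ-2-labelled YbbR peptide added. Fluorescence (ex 525/em 598 nm) read at start and after 30 min; difference gives rate.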
VP16 counter – counter-screen for ROR gamma inhibitors: Gal4-VP16 reporter | Drosophila S2 Gal4-VP16 UAS-luciferase, luminescence, 20 h | AID 2546 | Potency, µM (top dose mostly 53.6 µM), actives largely listed as inhibitors | 310,000 compounds, 3.5% hits;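 further: Gal4-VP16 expression switched on by copper sulfate through the metallothionein promoter; nearly all actives have a fitted effect of over 50% in size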
RORg inh – blocks mouse ROR gamma transcriptional activity | Drosophila S2 Gal4-RORgamma UAS-luciferase reporter, 20 h | Potency, µM (doses to about 53.6 µM), most hits filed as inhibitors | 310,000 compounds, 5.4% hits | AID 2551; further: nearly all actives have a fitted effect of over 60% in size
Target sequence (P51450 whole entry, looked up, the tested form may be a part): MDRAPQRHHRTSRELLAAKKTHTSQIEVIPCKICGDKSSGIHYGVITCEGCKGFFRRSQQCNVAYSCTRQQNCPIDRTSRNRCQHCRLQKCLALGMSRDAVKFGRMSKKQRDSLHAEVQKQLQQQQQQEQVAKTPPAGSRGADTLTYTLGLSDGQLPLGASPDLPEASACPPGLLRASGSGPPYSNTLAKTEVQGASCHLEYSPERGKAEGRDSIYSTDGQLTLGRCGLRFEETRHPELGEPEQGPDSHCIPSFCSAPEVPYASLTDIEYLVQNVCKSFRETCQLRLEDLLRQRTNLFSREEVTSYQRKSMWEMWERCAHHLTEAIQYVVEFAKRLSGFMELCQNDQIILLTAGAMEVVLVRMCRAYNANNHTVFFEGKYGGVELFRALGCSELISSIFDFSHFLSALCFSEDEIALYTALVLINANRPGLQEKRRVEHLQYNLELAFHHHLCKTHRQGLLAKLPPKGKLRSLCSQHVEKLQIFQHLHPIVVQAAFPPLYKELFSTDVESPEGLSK
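Compounds are pin-transferred onto Drosophila Schneider cells expressing a copper-inducible Gal4–ROR gamma transactivation domain fusion. After 1 hr, copper sulfate is added to 700 uM final; luciferase is read 20 hr later.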
Hits are given with their value; - = inactive; ? = inconclusive; . = no result given; ! = not active in a repeat; [ ] = another dose, or the depositor's remark. An excerpt weighted towards active compounds, which were near 8.1% of everything screened. Unless noted, the call rests on the fitted dose curve; in most records, active means well fitted curve in the direction sought with a large enough effect; inconclusive means small, poorly fitted or top-dose-only effect, or another doubt; inactive means no such curve, though single readings can be large; an effect the other way counts as inactive or inconclusive.

SMILES	ClpP mod	Epigenetic derep	PINK1 modulator	Sfp inh	VP16 counter	RORg inh
Cc1cc(C)n2c(Nc3c(C)cccc3C)c(-c3ccccn3)nc2n1	-	.	-	.	.	.
COc1nc(C)ccc1-c1noc(-c2ccncc2)n1	-	-	-	-	-	-
COc1ccc2[nH]c(C)cc2c1	-	.	.	.	.	.
Cc1ccc(/C=N/Nc2ccc3ccccc3n2)o1	.	-	-	-	18µM	13µM
CC(C)(C)c1n[nH]c2c1CCCC2	-	-	-	-	-	11µM
CCCc1nnc(NC(=O)c2cccc(OC)c2)s1	-	-	-	-	-	7.1µM
Cc1cc(C(=O)N/N=C/c2cc(Cl)cc([N+](=O)[O-])c2O)n[nH]1	.	-	-	-	?	7.94µM
COc1ccc(-n2c(=S)[nH]c3cc(C(=O)Nc4ccccc4OC)ccc3c2=O)c(OC)c1	.	.	-	-	4.47µM	1.58µM
COc1ccc(NC(=O)Cc2c(C(=O)O)[nH]c3ccccc23)cc1OC	-	-	-	.	.	.
NS(=O)(=O)c1ccc(O)c(NC(=O)c2ccc([N+](=O)[O-])o2)c1	.	-	-	11µM	-	-
Cc1cccc(C)c1Nc1c(-c2ccccc2F)nc2cccc(C)n12	32µM	-	-	.	.	.
O=C(NCc1cc([N+](=O)[O-])ccc1O)c1cc(-c2ccncc2)nc2ccccc12	-	.	-	-	8.9µM	14µM
C=CCn1c(O)c(N=NC(=S)Nc2ccccc2F)c2ccccc21	-	-	-	-	1.8µM	0.79µM
CC1CCN(c2oc(-c3cccs3)nc2S(=O)(=O)c2ccc(Cl)cc2)CC1	-	-	-	.	.	.
Cc1scc(C(=O)N/N=C/c2ccco2)c1C	-	-	-	-	-	-
O=C1NC2(CCCCCC2)N=C1c1ccc(F)cc1	-	-	-	-	-	-
Cc1ccc(CNc2nc(C)c(-c3ccn(CCN4CCOCC4)n3)s2)o1	.	.	-	.	.	.
OC1OC[C@H](O)[C@@H](O)[C@H]1O (stereo partly drawn)	.	.	.	-	-	-
Cc1ccc2nc(NC(=S)NC(=O)c3ccco3)sc2c1	-	-	-	?	3.5µM	0.28µM
COc1ccc(Cc2nnc(NC(=O)c3c(-c4ccccc4)noc3C)s2)cc1OC	.	-	.	-	-	?
COc1ccc(-c2nnc(-c3ccc(N(C)C)cc3)o2)cc1	?	-	?	-	-	0.794µM
S=C1NC2(CCCCCC2)N=C1c1ccccc1	.	-	-	-	?	2µM
COC(=O)c1cc2oc(C)cc2n1Cc1c(C)cc(C)cc1C	-	-	-	.	.	.
O=c1c2c([nH]c3ccccc13)CCCCC2	.	-	-	-	18µM	?
CN1C(=O)C(CC(=O)O)S/C1=N\N=C\c1ccc(O)cc1O (stereo not drawn)	-	-	-	-	20µM	?
SMILES	ClpP mod	Epigenetic derep	PINK1 modulator	Sfp inh	VP16 counter	RORg inh
Cc1ccc(C)c(NC(=S)NCc2cccn2C)c1	.	-	.	-	11µM	10µM
CC1CCN(c2ccc(-c3cccc(NS(=O)(=O)c4cccs4)c3)nn2)CC1	-	-	-	.	.	.
O=C(c1ccco1)N1CCN(c2ncnc3sc4c(c23)CCC4)CC1	-	-	-	79.4µM	-	-[10 µM]
Cc1ccccc1OCC(=O)NCC(=O)OCc1ccc2ccccc2c1	-	.	-	.	.	.
COc1ccc(C(=O)COC(=O)c2ccc(Cl)nc2)cc1OC	22µM	.	-	.	.	.
CC1(C)OC2C(CO)OC(n3cnc4c(=S)nc[nH]c43)C2O1 (stereo not drawn)	.	-	-	16µM	-	-
Cc1ncc2c(c1CNC(=O)c1ccccc1F)CCN(C(=O)c1ccc3c(c1)OCCO3)C2	.	.	-	.	.	.
Cc1ccccc1NC(=S)NNC(=O)c1ccco1	-	.	-	-	.	.
Cc1ccc(NC(=S)NCCN2CCOCC2)cc1C	-	-	-	-	-	11.2µM
CC(C)(C)NCc1cc2ccccc2[nH]c1=O	-	-	-	-	-	-
Cc1ccc([N+](=O)[O-])c(C)c1	.	.	.	.	-	-
Oc1ccc(Br)cc1/C=N/Nc1nc(N2CCCCC2)nc(N2CCOCC2)n1	.	-	-	-	-	-
CCCN1CCN(CCCNC(=O)Cn2c(-c3cccs3)cc3cc(Cl)ccc32)CC1	32µM	-	-	.	.	.
COC(=O)CC1C(=O)NCCN1C(=O)c1sc2ccccc2c1Cl (stereo not drawn)	-	-	-	-	-	-
CCOC(=O)c1sc(N/N=C/c2ccc(N(C)C)cc2)nc1C	-	.	-	-	11µM	?
CCOC(=O)c1c(C)oc2nc(C)nc(N3CCN(c4cc(Cl)ccc4C)CC3)c12	?	-	-	.	.	.
CC(C)OC(=O)CC1C(=O)NCCN1C(=S)NC(=O)c1ccc(F)cc1 (stereo not drawn)	.	-	-	-	8.9µM	3.2µM
CCC(C)N1C(=O)N(c2cccc(Cl)c2)C(C)(O)CC1(C)C (stereo not drawn)	-	.	-	-	-	5.01µM
COc1ccccc1Cc1nc2ccccc2nc1SCC(=O)N1CCN(c2ccccc2)CC1	-	-	-	.	.	.
COc1ccc(C(=O)CCS(=O)(=O)c2ccc(F)cc2)cc1OC	.	.	.	-	-	-
O=C(Nc1ccccc1)C(=O)Nc1ccccn1	-	-	.	-	5µM	2.2µM
CCOC(=O)c1c(NC(=O)CSc2nc(-c3ccc(OC)cc3)cc(C(F)(F)F)n2)sc(C)c1C	-	-	-	.	.	.
O=C(c1ccco1)N(c1ccccn1)c1ccccn1	-	-	-	-	-	-
CC(=O)c1ccc(NC(=O)c2cc3c([nH]c2=O)CC(c2ccccc2)CC3=O)cc1 (stereo not drawn)	-	-	-	.	.	.
C=CCC(C)(NCc1ccccc1)C(=O)OCC (stereo not drawn)	.	-	.	-	-	-
SMILES	ClpP mod	Epigenetic derep	PINK1 modulator	Sfp inh	VP16 counter	RORg inh
Cc1ccc(-c2cc(-c3cccc(F)c3)n[nH]2)c(O)c1	-	-	-	-	10µM	11.2µM
CCOC(=O)c1c(-c2ccc(OC)cc2)csc1NC(=O)CCN1CCOCC1	.	-	-	35.5µM	-	-
CCCCn1cnc2c(sc3nc4c(cc32)CSC(C)(C)C4)c1=O	-	-	-	-	-	-
O=C(/C=C/c1ccc(F)cc1)NC(=S)NNC(=O)[C@H]1C[C@@H]1c1ccccc1	-	.	-	-	-	?
Cc1ccc(N2CCN(c3nc4ccc(C)cc4n4nnnc34)CC2)c(C)c1	-	-	-	.	.	.
Cc1oc(-c2ccc(Cl)cc2)nc1CSc1nnc(C)n2c1cc1sccc12	-	-	-	.	.	.

Bioassay records (PubChem BioAssay)
